The test system of assay [1] is TRPC4 beta (transient receptor potential cation channel C4), mouse. Briefly: TRPC4 cation channel opening, retest – cell-based, Fluo4 calcium, HEK293 TRPC4beta/mu-opioid, duplicates, 10 µM, confirmation (AID 2426;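 active means fluorescence ratio normalized to control raised more than 50% in primary screen plus both repeat runs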). The note with it: Fluo4 calcium fluorescence, at 10 µM; hits give high values.
Assay [2] deals with transient receptor potential cation channel C4 beta (TRPC4), mouse. Briefly: TRPC4 cation channel opening, second retest – cell-based, second round, Fluo4, HEK293 TRPC4beta/mu-opioid, 1 µM, confirmation (AID 2461;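 active means primary screen active and over 50% activation in each of two duplicate runs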). The note with it: Fluo4 calcium fluorescence, at 1 µM; hits give high values.
The subject of assay [3] is TRPC4 (transient receptor potential cation channel C4 beta), mouse. Briefly: potentiation of DAMGO EC20 TRPC4 response – cell-based, second round, Fluo-4, HEK293 TRPC4beta/mu-opioid, 1 µM, confirmation (AID 2554;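 active means primary screen hit whose fluorescence ratio, in both repeats, exceeds the weak agonist control mean by 3 SD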). As to conditions: DAMGO EC20, Fluo-4 calcium flux, at 1 µM; hits give high values.
The test system of assay [4] is TRPC4 beta (transient receptor potential cation channel C4), mouse. Briefly: potentiation of DAMGO EC20 TRPC4 response – cell-based, Fluo-4, HEK293 TRPC4beta/mu-opioid, confirmation (AID 2555;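 active means primary screen hit whose calcium fluorescence ratio, in both repeats, exceeds the weak agonist control mean by 3 SD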). The note with it: DAMGO EC20, Fluo-4 calcium flux, at 10 µM; hits give high values. A general note: A change in cytosolic calcium serves as a functional read-out for many receptors and channels.

For assay [5], the target named is Short transient receptor potential channel 4 (Mus musculus) (UniProt Q9QUQ5). Briefly: blockers of DAMGO-evoked TRPC4 calcium flux – cell-based, Fluo4, HEK293 TRPC4beta/mu-opioid, confirmation (AID 2636;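 active means calcium signal cut by more than 3 SD below the full-agonist control yet still positive, in both repeats and the earlier primary screen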). As to conditions: at 10 µM; hits give high values.
Sequence of Short transient receptor potential channel 4 (Mus musculus) (Q9QUQ5 whole entry, looked up): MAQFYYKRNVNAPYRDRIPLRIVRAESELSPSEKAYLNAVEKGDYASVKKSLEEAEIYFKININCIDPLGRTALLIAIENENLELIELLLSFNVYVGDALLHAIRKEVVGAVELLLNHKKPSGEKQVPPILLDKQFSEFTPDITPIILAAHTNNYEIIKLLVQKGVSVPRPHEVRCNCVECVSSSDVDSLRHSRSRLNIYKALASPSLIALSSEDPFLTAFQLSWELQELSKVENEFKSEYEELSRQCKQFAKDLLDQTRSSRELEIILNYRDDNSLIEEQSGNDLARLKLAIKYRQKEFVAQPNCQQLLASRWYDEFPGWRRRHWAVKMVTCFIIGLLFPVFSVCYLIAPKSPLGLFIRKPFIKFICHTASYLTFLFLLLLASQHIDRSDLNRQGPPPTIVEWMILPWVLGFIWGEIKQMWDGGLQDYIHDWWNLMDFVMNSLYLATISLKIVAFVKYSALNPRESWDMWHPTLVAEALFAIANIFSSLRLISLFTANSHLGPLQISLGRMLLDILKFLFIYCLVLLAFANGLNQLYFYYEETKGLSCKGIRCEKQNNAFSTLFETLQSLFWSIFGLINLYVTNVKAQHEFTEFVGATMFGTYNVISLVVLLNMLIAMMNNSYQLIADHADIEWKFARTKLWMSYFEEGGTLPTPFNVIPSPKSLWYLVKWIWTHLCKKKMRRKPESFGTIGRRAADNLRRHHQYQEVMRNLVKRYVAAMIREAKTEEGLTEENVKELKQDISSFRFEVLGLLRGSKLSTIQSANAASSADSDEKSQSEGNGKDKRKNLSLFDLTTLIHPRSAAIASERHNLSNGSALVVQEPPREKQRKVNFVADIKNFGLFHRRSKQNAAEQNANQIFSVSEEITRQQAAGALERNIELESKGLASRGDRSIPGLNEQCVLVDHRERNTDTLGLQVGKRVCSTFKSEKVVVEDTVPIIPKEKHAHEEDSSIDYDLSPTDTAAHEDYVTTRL
Assay [6] has the same target. Briefly: blockers of DAMGO-evoked TRPC4 calcium flux – cell-based, second round, Fluo4, HEK293 TRPC4beta/mu-opioid, 1 µM, confirmation (AID 2637;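 active means calcium signal ratio cut to more than 3 SD under the fully stimulated control mean yet still positive, in both repeats and the primary screen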). As to conditions: at 1 µM; hits give high values.
The target is the same in assay [7]. Briefly: calcium entry via TRPC4 opening agents – cell-based, HEK293 TRPC4/mu-opioid, Fluo-4 calcium, dose response (AID 434937;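 active means primary screen activator hit with a dose response curve and TRPC4 channel activation at any tested dose; inactive means no activation, no dose response, or not a primary hit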).
The target is the same in assay [8]. As to the kind of experiment: potentiation of DAMGO-evoked TRPC4 calcium signal – cell-based, HEK293 TRPC4/mu-opioid, Fluo-4 calcium, EC20 DAMGO, dose response (AID 434941;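 active means earlier screen potentiator hit that boosts the TRPC4 ion channel at some dose, with a dose response; inactive means no potentiation, no dose response, or not a prior hit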;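 further: calcium entry triggered by an EC20 dose of DAMGO at the co-expressed mu-opioid receptor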).
For assay [9] the target is unchanged. As to the kind of experiment: block of DAMGO-driven TRPC4 calcium entry – cell-based, HEK293 TRPC4/mu-opioid, Fluo-4 calcium, dose response (AID 434942;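 active means primary screen inhibitor hit that blocks the TRPC4 channel at some tested dose, yielding a dose curve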).
The target of assay [10] is Short transient receptor potential channel 6 (Mus musculus) (UniProt Q61143). Briefly: TRPC6 blockade by TRPC4 inhibitor hits – cell-based, HEK293, membrane potential dye, duplicate, selectivity assay for TRPC4 inhibitor project, confirmation (AID 434948;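 active means active in primary screen and both duplicates, each dropping signal beyond three positive-control SD with fluorescence still positive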). As to conditions: HEK293 TRPC6, membrane potential dye fluorescence, at 10 µM, stimulated with maximal-effect acetylcholine; hits give high values.
Sequence of Short transient receptor potential channel 6 (Mus musculus) (Q61143 whole entry, looked up): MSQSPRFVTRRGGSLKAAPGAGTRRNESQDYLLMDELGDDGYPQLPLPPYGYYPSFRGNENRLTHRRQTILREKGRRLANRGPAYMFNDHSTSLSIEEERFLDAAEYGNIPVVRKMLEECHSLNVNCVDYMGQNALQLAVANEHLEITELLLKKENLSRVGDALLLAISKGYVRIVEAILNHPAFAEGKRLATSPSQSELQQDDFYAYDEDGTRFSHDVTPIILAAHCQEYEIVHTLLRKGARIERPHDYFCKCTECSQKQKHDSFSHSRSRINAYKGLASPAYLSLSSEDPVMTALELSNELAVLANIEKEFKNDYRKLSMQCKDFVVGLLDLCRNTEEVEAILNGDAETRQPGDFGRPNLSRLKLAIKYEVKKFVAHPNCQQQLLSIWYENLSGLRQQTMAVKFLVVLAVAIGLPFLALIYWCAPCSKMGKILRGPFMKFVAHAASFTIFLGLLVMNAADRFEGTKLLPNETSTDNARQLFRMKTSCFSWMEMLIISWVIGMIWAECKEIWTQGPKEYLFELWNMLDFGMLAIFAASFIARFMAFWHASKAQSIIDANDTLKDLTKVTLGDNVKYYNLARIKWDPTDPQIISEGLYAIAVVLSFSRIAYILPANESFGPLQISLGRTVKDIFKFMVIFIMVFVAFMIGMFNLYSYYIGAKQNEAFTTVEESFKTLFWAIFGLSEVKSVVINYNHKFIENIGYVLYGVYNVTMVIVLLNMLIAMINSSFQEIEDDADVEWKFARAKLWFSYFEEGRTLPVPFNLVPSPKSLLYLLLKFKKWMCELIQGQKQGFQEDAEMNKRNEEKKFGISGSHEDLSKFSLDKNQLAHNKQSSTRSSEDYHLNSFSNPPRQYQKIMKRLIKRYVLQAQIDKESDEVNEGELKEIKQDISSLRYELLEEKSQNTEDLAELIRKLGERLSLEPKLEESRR

The target is the same in assay [11]. As to the kind of experiment: TRPC6 opening by TRPC4 activator hits – cell-based, HEK293, membrane potential dye, duplicate, selectivity assay for TRPC4 activator project, confirmation (AID 434950;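 active means membrane potential signal rise above negative control mean plus 3 SD in both duplicates, also active in the earlier TRPC4 screen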). As to conditions: HEK293 TRPC6, membrane potential fluorescence, at 10 µM; activation: hits give high values; outcome: activation.
The target is the same in assay [12]. Briefly: positive modulators of mouse TRPC6 channel – HEK293 cells, membrane potential dye, duplicate, selectivity assay for TRPC4 potentiator project, confirmation (AID 434952). As to conditions: HEK293 TRPC6, membrane potential dye fluorescence, at 10 µM, maximal acetylcholine added after compound; hits give high values.
The target of assay [13] is Short transient receptor potential channel 4 (Mus musculus) (UniProt Q9QUQ5). As to the kind of experiment: calcium flux activators in TRPC4/5HT1a cells, counter-screen for TRPC4 activator project, cell-based, second counter screen, HEK293 TRPC4/5HT1a, Fluo-4 (AID 434977;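 active means calcium signal rise above buffer-control mean plus 5 SD in both duplicates, and also a hit in the primary screen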). As to conditions: Fluo-4 calcium flux, at 10 µM; hits give high values.
The nature of assay [14]: serotonin-gated TRPC4 signal block – cell-based, second counter screen, HEK293 TRPC4/5HT1a, Fluo-4, counter-screen for TRPC4 inhibitor project, confirmation (AID 434978;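 active means primary screen active whose calcium signal fell more than 3 SD beyond the full-serotonin control mean in both duplicate plates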;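 on outcome: serotonin given first at submaximal then at maximal dose after compound preincubation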). The note with it: Fluo-4 calcium flux, at 10 µM, serotonin added to trigger calcium flux; hits give high values.
Assay [15] relates to TRPC4 (mouse), co-expressed with 5HT1a in HEK293. Briefly: enhancement of serotonin-evoked TRPC4 response – cell-based, second counter screen, HEK293 TRPC4/5HT1a, Fluo-4, counter-screen for TRPC4 potentiator project, confirmation (AID 434979;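 active means signal rise over 3 SD above mean of control wells given weak agonist, in both repeats and first screen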). As to conditions: Fluo-4 calcium flux, at 10 µM, serotonin added at its EC20 dose; hits give high values.
Assay [16] is described as follows: nonspecific calcium rise without TRPC4 – cell-based, HEK293 mu-opioid receptor line, counter-screen for TRPC4 activator project, confirmation (AID 449723;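 active means hit in primary screen, with calcium signal over 5 SD above buffer well mean in both duplicates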;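 further: counter screen cells carry the mu-opioid receptor alone and lack TRPC4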). The note with it: HEK293 mu-opioid cells, Fluo-4 calcium fluorescence, at 10 µM; hits give high values.
A short description of assay [17]: nonspecific potentiation of DAMGO calcium response – cell-based, HEK293 mu-opioid receptor line, counter-screen for TRPC4 allosteric potentiator project, confirmation (AID 449724;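 active means calcium signal rise more than 3 SD above the low-dose agonist control mean, in both duplicate plates and the primary screen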;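 further: HEK293 cells carrying mu-opioid receptor only with no TRPC4 channel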). As to conditions: HEK293 mu-opioid receptor cells, Fluo-4 calcium flux, at 10 µM, compound added before EC20 DAMGO stimulus; hits give high values. A general note: Counterscreens check selectivity or assay interference.

For part of these data: Measured potencies and affinities stand elsewhere. The source made the active and inactive calls.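 How the source made its calls, unless noted: active means compound raising the membrane signal above positive-control mean plus 3 SD in both repeats, and a primary screen hit; inactive means the rest.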

As for `O=S(=O)(c1ccc(Cl)cc1Br)N1CCCCC1`, the outcome in [1], in [2], in assay [3], in [4], in assay [5] and in assay [6] was inactive. For the same molecule, the outcome in assay [7], in assay [8], in assay [9], in [10], in [11] and in assay [12] was inactive. Besides, the result in assay [13], in assay [14], in assay [15], in [16] and in assay [17] was inactive.
For `COc1ccccc1N1CCN(c2ncc(C(=O)N3CCN(c4cccc(Cl)c4)CC3)c3ccccc23)CC1`, the outcome in assay [1], in assay [2], in [3], in assay [4], in [5] and in assay [6] was inactive. For the same molecule, the result in assay [7], in [8], in assay [9], in [10], in assay [11] and in assay [12] was inactive. Moreover, the outcome in assay [13], in assay [14], in assay [16] and in [17] was inactive. For the same molecule, the potentiation in assay [15] was 13.4% (active).
Take `CC(C)CCc1noc(CN2CCN(c3ccc(Cl)cn3)CC2)n1`: the outcome in [1], in [2], in assay [3], in [4], in [5] and in [6] was inactive. Moreover, the result in assay [7], in [8], in [9], in assay [10], in assay [11] and in [12] was inactive. Moreover, the result in assay [13], in assay [14], in assay [15], in [16] and in assay [17] was inactive.
`C/C(=N/OCO/N=C(/C)c1ccc(F)cc1)c1ccc(F)cc1`: the result in assay [1], in [2], in assay [3], in assay [4], in [5] and in [6] was inactive. Moreover, the outcome in assay [7], in assay [8], in assay [9], in assay [10], in assay [11] and in assay [12] was inactive. The outcome in assay [13], in [14], in assay [15], in [16] and in [17] was inactive.
Usually inhibition stands for how much of the control response was suppressed. As to `CC(C)CCOc1ccc(C(=O)NCC(c2ccco2)N(C)C)cc1` (stereo not given), the result in assay [1], in [2], in assay [3], in [4], in [6] and in assay [7] was inactive. The result in assay [8], in assay [9], in assay [10], in assay [11], in assay [12] and in assay [13] was inactive. Also, the outcome in assay [14], in assay [15], in assay [16] and in [17] was inactive. For the same molecule, the inhibition in [5] was 89% (active).
Consider `CCOc1cccc(CN2CCCC(C(=O)c3cccc(C(F)(F)F)c3)C2)c1O` (stereo not given), for which the outcome in assay [1], in [2], in assay [3], in assay [4], in assay [6] and in [7] was inactive. The result in assay [8], in assay [9], in assay [10], in assay [11], in assay [12] and in assay [13] was inactive. Further, the outcome in assay [15], in [16] and in [17] was inactive. The inhibition in assay [5] was 77% (active); in assay [14] it was 42.2% (active).
For the molecule `Cc1ccc(S(=O)(=O)NC(=O)N2CCN(Cc3c(F)cccc3Cl)CC2)cc1`, the result in assay [1], in assay [2], in assay [3], in assay [4], in assay [5] and in assay [6] was inactive. Moreover, the outcome in [7], in [8], in assay [9], in assay [10], in assay [11] and in assay [12] was inactive. For the same molecule, the result in [13], in [14], in assay [16] and in assay [17] was inactive. In addition, in assay [15], the potentiation is 15.3% (active).
With `Cc1ccc(CS(=O)(=O)CCC(=O)NCCC2=CCCCC2)cc1`, the outcome in assay [1], in assay [2], in [4], in assay [5], in [6] and in assay [7] was inactive. Further, the result in assay [8], in assay [9], in assay [10], in [11], in assay [12] and in assay [13] was inactive. Moreover, the result in assay [14], in assay [16] and in assay [17] was inactive. In addition, the potentiation in [3] is 14% (active); in assay [15], 18.2% (active).
`CCC(=O)Nc1cc(ON=C(C)C)cc([N+](=O)[O-])c1`: the outcome in [1], in [2], in assay [3], in assay [4], in [5] and in assay [6] was inactive. For the same molecule, the result in assay [7], in [8], in [9], in [10], in assay [11] and in [12] was inactive. The result in assay [13], in assay [14], in assay [15], in assay [16] and in [17] was inactive.
Consider `Cn1c(=O)c2c(nc(CN3CCc4ccccc4C3)n2Cc2ccc(F)cc2)n(C)c1=O`, for which the outcome in assay [1], in [2], in [3], in [4], in assay [5] and in assay [6] was inactive. The result in assay [7], in assay [8], in [9], in assay [10], in [11] and in assay [12] was inactive. Moreover, the result in [13], in assay [14], in assay [16] and in assay [17] was inactive. For the same molecule, the potentiation in assay [15] was 59.5% (active).
In the case of `CCN1CCN(c2nc(N)c([N+](=O)[O-])c(Nc3ccc(C)cc3)n2)CC1`, the result in assay [1], in [2], in [5], in assay [6], in assay [7] and in [8] was inactive. The outcome in [9], in [10], in assay [11], in assay [12], in assay [13] and in [14] was inactive. The result in [16] and in assay [17] was inactive. The results for the potentiation in [3], in assay [4] and in assay [15] were 22% (active), 13% (active) and 24.9% (active), respectively.
For `O=C(CN1CCCC1)N1c2ccccc2Sc2ccc(C(F)(F)F)cc21`, the outcome in assay [1], in [2], in [3], in assay [4], in assay [5] and in assay [6] was inactive. Besides, the result in assay [7], in [8], in assay [9], in assay [10], in assay [11] and in assay [12] was inactive. Moreover, the outcome in assay [13], in assay [14], in [15], in [16] and in assay [17] was inactive.
As for `COc1cc(COCC(O)CN2CCN(CCN3C(=O)c4cccc5cccc(c45)C3=O)CC2)cc(OC)c1OC` (stereo not given), the outcome in assay [1], in assay [2], in [3], in [4], in assay [5] and in assay [6] was inactive. The outcome in assay [7], in assay [8], in assay [9], in [10], in assay [11] and in [12] was inactive. In addition, the result in [13], in assay [14], in assay [15], in assay [16] and in [17] was inactive.
In the case of `CN(C)S(=O)(=O)c1ccc(Cl)c(C(=O)NC2CCN(Cc3ccccc3)C2)c1` (stereo not given), the result in assay [1], in [2], in [3], in assay [4], in [5] and in assay [6] was inactive. Besides, the result in [7], in [8], in assay [9], in [10], in assay [11] and in assay [12] was inactive. The result in assay [13], in assay [14], in [16] and in [17] was inactive. Further, the potentiation in assay [15] was 15.3% (active).
Take `CN(C)c1ccc(C(=S)N2CCN(c3ccc([N+](=O)[O-])cc3)CC2)cc1`: the outcome in assay [1], in [2], in assay [3], in assay [4], in assay [5] and in assay [6] was inactive. For the same molecule, the result in assay [7], in assay [8], in assay [9], in [10], in assay [11] and in assay [12] was inactive. For the same molecule, the result in assay [13], in assay [14], in assay [16] and in assay [17] was inactive. Further, the potentiation in [15] was 8.7% (active).

For the origin of these results see PubChem BioAssay.
